Compound activity from PubChem.
HepG2 viability – qHTS for Inhibitors of TGF-b: Cytotox Counterscreen; HepG2 CAGA-GFP viability, ATP luminescence, 18 h; Potency, µM (titrated, usually from 46.1 µM), for the others: at the highest dose activity change, negative = cytotoxicity, hits mostly cytotoxic; actives 0.76% (n = 410,000); also: potency is read from the fitted curve at half-maximal effect
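CellTiter-Glo luminescence gave cytotoxicity after 18 hours at 37 degrees C. The cells were HepG2 CAGA-GFP in 1% FBS DMEM, stimulated with 500 pg/mL TGF-beta after compound addition. %Activity was normalised to no-cell wells (complete cell-killing) and DMSO (no toxicity), and curves were fitted and classified.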
DT40 TDP1 CPT – qHTS for Inhibitors of human tyrosyl-DNA phosphodiesterase 1 (TDP1): qHTS in cells in presence of CPT | chicken DT40 Tdp1-/-;hTDP1 cells + 20 nM CPT, ATP luminescence, 48 h | Potency, µM (titrated, usually from 46.2 µM), for the others: top-dose activity change, negative = growth inhibition, usual class: inhibitors | actives 12% (n = 420,000); also: potency is read from the fitted curve at half-maximal effect; % is scaled to controls: 0 for no effect and ±100 for the full control effect; nearly all actives have a fitted effect of over 55% in size
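Cell growth measured by CellTiter-Glo luminescence after a minimum 48 h, 37 C compound exposure with 20 nM CPT in Tdp1-knockout DT40 cells stably expressing hTDP1, seeded 400/well; qHTS titration format.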
TGFb inhibitor – qHTS for Inhibitors of TGF-b | HepG2 CAGA-GFP TGF-b/SMAD3 reporter, GFP fluorescence, 18 h; TGF-beta stimulated, 500 pg/mL final | AID 588855, 2011 | actives 1.2% (n = 410,000) | Potency, µM (highest dose often 46.1 µM), without a hit: at the highest dose activity, negative = inhibition, usual class: inhibitors; also: potency is read from the fitted curve at half-maximal effect; % is scaled to controls: 0 for no effect and ±100 for the full control effect; nearly all actives have a fitted effect of over 65% in size
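Cell-based qHTS in HEPG2 carrying a CAGA-GFP Smad reporter; compounds added before 500 pg/mL final TGF-beta, 18 h incubation at 37 degrees C, GFP fluorescence quantified per cell by imaging cytometry.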
ASM inhibitor – Inhibitors of Secretory Acid Sphingomyelinase (S-ASM): qHTS; placental ASM, HMU-PC fluorogenic substrate, 60 min; Potency, µM (top dose mostly 57.5 µM), for inactives: top-dose activity change, negative = inhibition, usual class: inhibitors; actives 0.006% (n = 340,000); also: potency is read from the fitted curve at half-maximal effect
Target sequence (P17405 47-631 limits assumed): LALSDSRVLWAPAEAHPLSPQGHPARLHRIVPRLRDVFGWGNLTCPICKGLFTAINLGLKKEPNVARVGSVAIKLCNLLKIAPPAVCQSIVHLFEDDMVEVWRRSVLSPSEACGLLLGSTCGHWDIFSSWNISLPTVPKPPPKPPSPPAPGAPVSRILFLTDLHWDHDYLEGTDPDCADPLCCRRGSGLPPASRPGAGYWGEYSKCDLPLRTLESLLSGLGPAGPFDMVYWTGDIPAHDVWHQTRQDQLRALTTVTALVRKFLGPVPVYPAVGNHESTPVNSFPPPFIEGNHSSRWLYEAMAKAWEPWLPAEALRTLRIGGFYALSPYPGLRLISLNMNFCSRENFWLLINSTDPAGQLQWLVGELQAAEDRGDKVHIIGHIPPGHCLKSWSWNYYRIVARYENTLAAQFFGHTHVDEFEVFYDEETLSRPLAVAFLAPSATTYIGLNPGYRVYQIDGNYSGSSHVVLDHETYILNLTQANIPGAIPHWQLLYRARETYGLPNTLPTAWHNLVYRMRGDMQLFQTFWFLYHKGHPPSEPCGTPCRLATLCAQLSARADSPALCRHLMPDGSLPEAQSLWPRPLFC
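qHTS format. ASM enzyme prepared from human placenta hydrolyses the fluorogenic substrate HMU-PC0 (9 uM final) over 60 min at 37 °C after a 10 min compound preincubation.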
IL-1B inflam inh – qHTS for Inhibitors of Inflammasome Signaling: IL-1-beta AlphaLISA Primary Screen; THP-1 LPS/ATP IL-1B secretion, AlphaLISA, 16 h; active compounds read low; activity change, % at 57.5 µM; actives 4.7% (n = 360,000); in the data active = activity change below about -50%; inconclusive = mostly about -30% to -49%; also: % is scaled to controls: 0 for no effect and ±100 for the full control effect
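THP-1 cells pretreated 1 hr with compounds (up to 57.5 uM final), then stimulated with LPS (250 ng/mL final) plus ATP (1.25 mM final); secreted IL-1B measured by AlphaLISA after 16 hr, decreased signal indicating inhibition.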
TDP1 cell noCPT – qHTS for Inhibitors of human tyrosyl-DNA phosphodiesterase 1 (TDP1): qHTS in cells in absence of CPT; actives 15% (n = 420,000); DT40 Tdp1-/- hTDP1 cells, no CPT, ATP luminescence, 48 h; Potency, µM (series often up to 46.2 µM), for the others: at the top dose activity change, negative = growth inhibition, usual class: inhibitors; AID 686978, 2013; also: potency is read from the fitted curve at half-maximal effect; % is scaled to controls: 0 for no effect and ±100 for the full control effect; nearly all actives have a fitted effect of over 55% in size
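Luminescent ATP content (CellTiter-Glo) served as the growth readout. Knockout chicken DT40 cells expressing human TDP1 were exposed to compounds without camptothecin for a minimum 48 hr at 37 °C.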
Active calls of the source: *; i = inactive; u = inconclusive; x = no result given; [ ] = remark or other dose. This is a sample that favours compounds with a hit; in the whole collection about 19% have one here. Unless noted, calls follow the shape of the dose curve; as a rule, active = well fitted curve in the direction sought with a large enough effect; inconclusive = small, poorly fitted or top-dose-only effect, or another doubt; inactive = no such curve, though single readings can be large; an effect the other way counts as inactive or inconclusive.

SMILES	HepG2 viability	DT40 TDP1 CPT	TGFb inhibitor	ASM inhibitor	IL-1B inflam inh	TDP1 cell noCPT
CC1=C(C#N)C(c2ccoc2)C(C(=O)OCc2ccccc2)=C(N)S1 (stereo unspecified)	-25%	-26%	u	-3%	-13	26µM*
COc1cc(C2CC(c3cccs3)=NN2C(=O)CCl)ccc1OC(F)F (stereo unspecified)	6.3µM*	4.6µM*	6.3µM*	-3%	-103*	4.1µM*
CC(C)Cn1c(N)c(C(=O)COC(=O)C2CCCCC2)c(=O)n(C)c1=O	-18%	16µM*	-5%	-1%	60	18µM*
COc1ccc(CCNC(=O)C2CCN(S(=O)(=O)N3CCC(C)CC3)CC2)cc1OC	1%	4%	2%	1%	14	2%
O=C(NCCc1ccccc1)C(=O)NCC(c1cccs1)S(=O)(=O)c1cccs1 (stereo unspecified)	-20%	16µM*	9%	x	x	u
COc1ccc(NC(=O)N2CCN(c3cccc(C(F)(F)F)c3)CC2)cc1	3%	2.1µM*	1%	15%	-1	7.3µM*
CCCC[C@@H]1CNC(=S)N1CCC12CC3CC(CC(C3)C1)C2	3%	u	30%	-4%	5	18µM*
Cc1ccc2c(/C=C/c3c[nH]c4ccccc34)ccnc2c1C	-47%	-125%	u	x	x	-103%
CC(=O)c1ccc(S(=O)(=O)Nc2ccc(S(=O)(=O)N3CCCCC3)cc2)cc1	-1%	-20%	13%	-5%	0	3%
COc1ccc(C(=O)N2CCC(C(=O)Nc3ccc(OC)cc3OC)CC2)cc1	-26%	20%	-4%	x	x	5%
CCCS(=O)(=O)c1nc(S(=O)(=O)c2ccc(C)cc2)c(N2CCc3ccccc3C2)s1	7%	u	-9%	0%	-9	u
CCN(CC(=O)Nc1ccccc1SC)Cc1nc2ccccc2c(=O)[nH]1	-21%	0.65µM*	-26%	2%	66	2.1µM*
CC(=O)Nc1cccc(-c2ccnc3c2CC(C(=O)Nc2cccc(Oc4ccccc4)c2)O3)c1 (stereo unspecified)	-25%	u	u	x	-8	u
C=CCOc1ccc(/C=C/C(=O)OCC(=O)N(C)CC(=O)Nc2ccc(F)cc2)cc1	-2%	-5%	-10%	0%	2	-8%
CCCN1CCN(C(=O)Cn2c(-c3cccs3)cc3cc(F)ccc32)CC1	-2%	12µM*	u	x	x	-70%
Cc1cccc(CNC(=O)c2sc(=O)n(Cc3c(C)cccc3C)c2C)c1	-6%	u	u	x	-17	23µM*
O=C(NCC1(N2CCOCC2)CCCCC1)c1cccc(S(=O)(=O)N2CCc3ccccc3C2)c1	-27%	18µM*	-19%	-1%	-10	u
Cc1cc(N2CCN(C(=O)c3ccco3)CC2)n2nc(-c3cccc(Cl)c3)cc2n1	-22%	23µM*	u	-7%	-66*	u
Cc1cccc(Nc2ncnc3onc(-c4cccc(Cl)c4)c23)c1C	-10%	21µM*	-2%	-11%	17	18µM*
CN(C)c1ccc(/C=C2\C(=O)/C(=C\c3ccc(N(C)C)cc3)c3ccccc32)cc1	-11%	u	5%	x	x	u
CC(C)c1ccc(C(CC(=O)c2ccc(Cl)cc2)C(=O)O)cc1 (stereo unspecified)	-15%	-6%	1%	-2%	61	-20%
OC(COc1cccc2ccccc12)CN1CCN(c2ccccc2Cl)CC1 (stereo unspecified)	-11%	18µM*	-21%	-18%	-8	u
CC(=O)N/C(=C/c1ccccc1)c1ccncc1	-22%	7.9µM*	-4%	x	x	11µM*
Cc1ccc(S(=O)(=O)N2CCN(C(=O)c3ccc(Br)o3)CC2)c(C)c1	-12%	u	13%	2%	-3	u
Cc1nc(N2CCCC2)ncc1C(=O)NCc1ccccc1Cl	-3%	0%	-4%	x	x	-24%
SMILES	HepG2 viability	DT40 TDP1 CPT	TGFb inhibitor	ASM inhibitor	IL-1B inflam inh	TDP1 cell noCPT
CCOC(=O)c1ccc(CN(Cc2ccccc2)S(=O)(=O)c2ccc(C)cc2)cc1	-29%	29µM*	-17%	x	x	16µM*
Cc1ccc(NC(=O)C(=O)NCC(c2cccnc2)N2CCc3ccccc32)cc1Cl (stereo unspecified)	-26%	18µM*	-17%	x	x	13µM*
COCCc1nn2c(=O)cc(COC(=O)c3ccco3)nc2s1	1%	-4%	-14%	x	x	-9%
CCCCNC(=O)c1ccc(CS(=O)(=O)c2ccc(C)cc2)o1	0%	-24%	5%	0%	-1	-18%
CCOc1ccccc1CNC(=O)CN1C(=O)CCc2cc(S(=O)(=O)N3CCCCC3)ccc21	-17%	u	-6%	x	x	21µM*
O=C(C1COc2ccccc2O1)N(Cc1cccnc1)c1nc2ccc(Cl)cc2s1 (stereo unspecified)	-15%	-3%	1%	x	x	-10%
Cc1ccc(S(=O)(=O)Nc2ccc(-c3nc4ccc(C)cc4s3)cc2)cc1	10µM*	u	u	i	0	u
CCCS(=O)(=O)N1CCN=C1SCc1cccnc1	3%	-11%	17%	2%	26	-22%
COc1ccc(CCNC(=O)c2cc3cc(Cl)ccc3nc2N)cc1OC	x	13µM*	x	x	9	8.2µM*
Cn1c(SCC(=O)Nc2nccs2)nnc1-c1ccccn1	-6%	-14%	-21%	1%	6	11%
CCCCSc1nc2c([nH]1)c(=S)n(C)c(=O)n2C	-54%	1.3µM*	5µM*	-2%	13	1.2µM*
CCN(Cc1ccccc1)C(c1ccc(C(F)(F)F)cc1)c1nnnn1C(C)(C)C (stereo unspecified)	1%	u	1%	2%	-1	21µM*
